Results reported in article PMC4336329 (PLoS ONE, 2015).
Among all 310,000 compounds or so, about 14,000 (4.5%) showed an effect of 50% or more. The effect is printed as a negative number. This excerpt belongs to a sample that is enriched for strong results.
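Also: peak tail current of the secondary pulse compared with the same well before compound.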

Each compound was assayed against human ether-à-go-go-related gene (hERG) potassium channel (human, UniProt Q12809) (assay: primary screen, population patch clamp on CHO cells stably expressing hERG; higher = less effect of the substance).
Chain of human ether-à-go-go-related gene (hERG) potassium channel (Q12809 whole entry, looked up): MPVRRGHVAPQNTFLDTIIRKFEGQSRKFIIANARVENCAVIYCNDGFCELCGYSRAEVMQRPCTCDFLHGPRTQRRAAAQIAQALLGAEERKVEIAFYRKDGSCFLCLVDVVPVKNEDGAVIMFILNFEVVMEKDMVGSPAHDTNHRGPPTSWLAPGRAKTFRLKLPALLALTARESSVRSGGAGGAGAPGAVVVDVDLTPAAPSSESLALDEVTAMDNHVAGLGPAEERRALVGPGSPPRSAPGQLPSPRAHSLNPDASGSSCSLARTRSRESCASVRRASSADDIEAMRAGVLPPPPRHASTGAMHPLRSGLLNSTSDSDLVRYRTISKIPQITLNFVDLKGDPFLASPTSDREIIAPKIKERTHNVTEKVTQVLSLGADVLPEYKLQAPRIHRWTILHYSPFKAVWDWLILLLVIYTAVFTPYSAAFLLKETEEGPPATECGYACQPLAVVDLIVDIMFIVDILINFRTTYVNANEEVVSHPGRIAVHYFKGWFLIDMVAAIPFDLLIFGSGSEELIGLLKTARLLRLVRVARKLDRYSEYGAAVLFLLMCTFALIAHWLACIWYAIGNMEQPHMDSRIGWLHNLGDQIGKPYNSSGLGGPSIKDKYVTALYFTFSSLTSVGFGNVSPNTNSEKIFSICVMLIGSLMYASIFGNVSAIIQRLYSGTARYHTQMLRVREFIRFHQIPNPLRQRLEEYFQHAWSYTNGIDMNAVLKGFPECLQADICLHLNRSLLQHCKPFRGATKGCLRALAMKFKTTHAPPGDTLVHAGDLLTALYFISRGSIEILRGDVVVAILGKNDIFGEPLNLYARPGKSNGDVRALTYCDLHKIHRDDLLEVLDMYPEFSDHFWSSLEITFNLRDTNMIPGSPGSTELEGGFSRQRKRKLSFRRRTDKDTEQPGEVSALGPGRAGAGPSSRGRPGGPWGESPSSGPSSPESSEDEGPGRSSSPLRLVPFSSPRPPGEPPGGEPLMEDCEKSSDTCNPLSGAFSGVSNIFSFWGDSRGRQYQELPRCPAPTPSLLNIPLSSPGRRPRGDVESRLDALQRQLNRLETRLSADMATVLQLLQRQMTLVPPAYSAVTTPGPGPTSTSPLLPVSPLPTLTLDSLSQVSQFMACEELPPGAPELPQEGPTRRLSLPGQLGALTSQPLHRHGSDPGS
With O=C(CCCOc1ccc(Cl)cc1Cl)Nc1ccccn1 the “hERG current change (%, negative = inhibition) at 10uM” value was 24.2%. With COc1ccc(C(C)=O)cc1Cn1nc(C)c([N+](=O)[O-])c1C the “hERG current change (%, negative = inhibition) at 10uM” value was 18.5%. In the case of COP(=O)(OC)c1nc(-c2ccc(C)cc2)oc1N1CCCCC1, the “hERG current change (%, negative = inhibition) at 10uM” value is reported as -10.2%. With O=C1CC(c2ccccc2)CN1C(=O)c1cncc(Br)c1 (stereo not shown) the “hERG current change (%, negative = inhibition) at 10uM” value was 5.75%. With Cc1cccc(C(=O)N[C@@H](C)C(=O)N2CCN(c3ncccn3)CC2)c1 the “hERG current change (%, negative = inhibition) at 10uM” value was -3.21%. C/C(Cn1cnc([N+](=O)[O-])n1)=N\NC(=O)c1ccccc1O was tested, and the “hERG current change (%, negative = inhibition) at 10uM” value was 8.06%. For O=C(N/N=C/c1cccs1)c1cncc(Br)c1, the “hERG current change (%, negative = inhibition) at 10uM” value was -10.1%. For COc1cccc(S(=O)(=O)N2CCN(Cc3ccc4c(c3)OCO4)CC2)c1, the “hERG current change (%, negative = inhibition) at 10uM” value was -24.4%. C[C@@H]1CC[C@@]23COC(=O)C2=CCC[C@@H]3[C@@]1(C)CC/C(=C/CO)CO was tested, and the “hERG current change (%, negative = inhibition) at 10uM” value was -6.27%. Cc1sc2nc(COC(=O)c3cccc(OC(F)F)c3)[nH]c(=O)c2c1C was tested, and the “hERG current change (%, negative = inhibition) at 10uM” value was 0.0335%. For CCCCN(CCCC)CCNC(=O)c1cn(CC)c2ccc(S(=O)(=O)N3CCc4ccccc4C3)cc2c1=O, the “hERG current change (%, negative = inhibition) at 10uM” value was -78.8%. CCOC(=O)N1CCC(n2c(SCC(=O)N3CCC(C)CC3)nc3ccccc3c2=O)CC1 was tested, and the “hERG current change (%, negative = inhibition) at 10uM” value was -47.9%. In the case of COc1cccc2c1OCC(CN1CCN(CCC(C)C)C(CCO)C1)=C2 (stereo not shown), the “hERG current change (%, negative = inhibition) at 10uM” value is reported as -3.37%. With COc1ccccc1Nc1nc(N)nc(CSC(=S)N2CCN(c3ccccc3)CC2)n1 the “hERG current change (%, negative = inhibition) at 10uM” value was 6.86%. For Cc1ccc(NC(=S)N(CCCN2CCCC2)Cc2cccn2Cc2ccc(Cl)cc2)cc1C, the “hERG current change (%, negative = inhibition) at 10uM” value was 4.72%. For CCOC(=O)C1(Cc2cccc(F)c2)CCN(C(=O)C2CCOCC2)CC1, the “hERG current change (%, negative = inhibition) at 10uM” value was -15%. With O=C(O)c1cccn2c(=O)c3ccccc3nc12 the “hERG current change (%, negative = inhibition) at 10uM” value was 13.1%. COc1ccccc1C(=O)C1CCCN(Cc2cnc(C)s2)C1 (stereo not shown) was tested, and the “hERG current change (%, negative = inhibition) at 10uM” value was -8.13%. With Cn1cc(CN2CCC(n3nccc3NC(=O)c3ccccc3Cl)CC2)cn1 the “hERG current change (%, negative = inhibition) at 10uM” value was -32.9%. For CCN(CC)S(=O)(=O)c1ccc(O)c(NC(=O)c2cc(-c3cc(OC)c(OC)c(OC)c3)nc3ccccc23)c1, the “hERG current change (%, negative = inhibition) at 10uM” value was -59.2%. For CCn1ccnc1CN1CCCC(C(=O)c2ccc3c4c(cccc24)CC3)C1 (stereo not shown), the “hERG current change (%, negative = inhibition) at 10uM” value was -77.4%. O=C(Nc1ccc(-c2noc(-c3cccs3)n2)cc1)c1cccnc1 was tested, and the “hERG current change (%, negative = inhibition) at 10uM” value was -3.79%. For CC(=O)Nc1ccc(S(=O)(=O)N2CCC(n3cnc4cc(F)ccc43)CC2)cc1, the “hERG current change (%, negative = inhibition) at 10uM” value was -65.7%. In the case of CCc1ccc(CNCCc2ccccc2F)cc1, the “hERG current change (%, negative = inhibition) at 10uM” value is reported as -67.7%. With CC(c1ccccc1)n1c(-c2ccc(Cl)cc2)n[nH]c1=S (stereo not shown) the “hERG current change (%, negative = inhibition) at 10uM” value was 13.9%. With COc1ccccc1N1CCN(c2ncnc3sc(C(=O)NCC4CCCO4)c(C)c23)CC1 (stereo not shown) the “hERG current change (%, negative = inhibition) at 10uM” value was -5%. In the case of COc1cccc(-c2ccc(NC(=O)C3CCCN(Cc4nccn4C)C3)cc2)c1 (stereo not shown), the “hERG current change (%, negative = inhibition) at 10uM” value is reported as -31.8%. Cn1c(SCC(=O)Nc2ccc3c(c2)OCCO3)nnc1-c1ccco1 was tested, and the “hERG current change (%, negative = inhibition) at 10uM” value was 8.89%. With Cc1cc(C(C)(C)C)oc1C(=O)O the “hERG current change (%, negative = inhibition) at 10uM” value was 27.6%. For O=C(C1=C[C@H](C2CC2)C[C@H](OCc2ccc(CO)cc2)O1)N1CCN(Cc2ccc3c(c2)OCO3)CC1, the “hERG current change (%, negative = inhibition) at 10uM” value was -57.8%. For O=C(Nc1cccnc1Cl)c1cc2ccccc2o1, the “hERG current change (%, negative = inhibition) at 10uM” value was 6.92%. For CC1(C)C(C#N)=C(N)Oc2c1c(=O)oc1ccccc21, the “hERG current change (%, negative = inhibition) at 10uM” value was 0.829%. CCCCC(OC(=O)c1ccco1)C(=O)NCc1ccc(C)cc1 (stereo not shown) was tested, and the “hERG current change (%, negative = inhibition) at 10uM” value was -0.428%. O=C(CCc1ccncc1)N1CCCC(Nc2ccc(F)c(F)c2)C1 (stereo not shown) was tested, and the “hERG current change (%, negative = inhibition) at 10uM” value was -56%. In the case of Cc1cc(Cl)ccc1OCC(=O)OCC(=O)NC1CCS(=O)(=O)C1 (stereo not shown), the “hERG current change (%, negative = inhibition) at 10uM” value is reported as -12.2%. COc1ccc2c(c1)C=C(CN1CCN(C3CCCC3)C(CCO)C1)CO2 (stereo not shown) was tested, and the “hERG current change (%, negative = inhibition) at 10uM” value was -68.2%. In the case of CCOc1ccc(NCc2nnc(SCC(=O)Nc3cc(C)on3)n2-c2ccc(OC)cc2)cc1, the “hERG current change (%, negative = inhibition) at 10uM” value is reported as -4.02%. With C/C(=N/NC(=O)CNS(=O)(=O)c1ccc(C)cc1)c1cccc([N+](=O)[O-])c1 the “hERG current change (%, negative = inhibition) at 10uM” value was 14.5%. In the case of N#Cc1ccc(OCC(=O)N2CCN(c3ccc(C(F)(F)F)cn3)CC2)cc1, the “hERG current change (%, negative = inhibition) at 10uM” value is reported as -54.7%. In the case of Cc1ccccc1NC(=O)/C(=C\c1cccs1)NC(=O)c1ccco1, the “hERG current change (%, negative = inhibition) at 10uM” value is reported as -7.17%. In the case of O=C(Nc1ccc2c(c1)OCO2)N1CCN(c2ccccc2Cl)CC1, the “hERG current change (%, negative = inhibition) at 10uM” value is reported as -32.3%. In the case of Cc1ccc(CNC(=O)c2cc(-c3ccccc3)nn2CC2CC(c3cccc([N+](=O)[O-])c3)=NO2)cc1 (stereo not shown), the “hERG current change (%, negative = inhibition) at 10uM” value is reported as -8.09%. For O=S(=O)(c1ccccc1)N(CC1CO1)c1cc(Cl)ccc1Cl (stereo not shown), the “hERG current change (%, negative = inhibition) at 10uM” value was 14.2%. For CCOC(=O)N1CCN(S(=O)(=O)c2ccc(C(=O)N(CCN(C)C)c3nc4c(C)cccc4s3)cc2)CC1.Cl, the “hERG current change (%, negative = inhibition) at 10uM” value was -37.5%. In the case of C=C(C)c1cccc(C(C)(C)NC(=O)N2CCN(c3ncccn3)CC2)c1, the “hERG current change (%, negative = inhibition) at 10uM” value is reported as 0.0429%. With CCOC(=O)c1cnc2c(C(=O)OC)cccc2c1NCc1cccnc1 the “hERG current change (%, negative = inhibition) at 10uM” value was -70.5%. In the case of COc1cc2ncc(S(=O)(=O)c3ccccc3)c(N3CCCC(C)C3)c2cc1OC (stereo not shown), the “hERG current change (%, negative = inhibition) at 10uM” value is reported as -7.67%. With CNC(=S)N(CCc1cccc(C)c1)Cc1cc2cc(OC)c(OC)cc2[nH]c1=O the “hERG current change (%, negative = inhibition) at 10uM” value was -16.7%. Cc1c(C)c2c(OCC(=O)NCC(=O)NCC(=O)O)cc3c(c2oc1=O)CCC(C)(C)O3 was tested, and the “hERG current change (%, negative = inhibition) at 10uM” value was 15.2%. In the case of COc1ccc(NS(=O)(=O)c2ccc(NS(=O)(=O)c3cccs3)cc2)cc1, the “hERG current change (%, negative = inhibition) at 10uM” value is reported as 11.8%. CC1(C)CC(c2csc(N)n2)CCO1 (stereo not shown) was tested, and the “hERG current change (%, negative = inhibition) at 10uM” value was 2.95%. COc1ccc(C2(CNC(=O)c3cccc([N+](=O)[O-])c3)CCOCC2)cc1 was tested, and the “hERG current change (%, negative = inhibition) at 10uM” value was 0.0345%.
